Reference: the supplement of paper PMC6555819

Columns and labels:
Assay in all cases: PBM binding z-score (relative to random genomic background probes); higher = stronger binding; sequences stand for … in GC…GCGATTGACAGCGTAGAATGAAGG
[1] = system: FXR:RXRa (NR concentration 270 nM, RXRa partner concentration 90 nM)
In short: (§1)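 Scanned fluorescence from custom Agilent 4×180K protein-binding microarrays was regression-normalized. Binding z-scores use random background probes as reference. Ligand-free nuclear receptor dimers were incubated on the arrays for 1 h and detected with antibodies against each partner (one per run).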

[2] = system: LXRa:RXRa (NR concentration 270 nM, RXRa partner concentration 90 nM)
In short: as §1

[3] = system: LXRa homodimer (NR concentration 270 nM)
In short: as §1

[4] = system: LXRb:RXRa (NR concentration 270 nM, RXRa partner concentration 90 nM)
In short: as §1

[5] = system: LXRb homodimer (NR concentration 270 nM)
In short: as §1

[6] = system: PPARa:RXRa (NR concentration 270 nM, RXRa partner concentration 90 nM)
In short: as §1

[7] = system: PPARg:RXRa (NR concentration 180 nM, RXRa partner concentration 90 nM)
In short: as §1

[8] = system: PPARg:RXRa 270nM:90nM, anti-RXR (NR concentration 270 nM, RXRa partner concentration 90 nM)
In short: as §1

[9] = system: PPARg:RXRa 30nM:10nM, anti-RXR (NR concentration 30 nM, RXRa partner concentration 10 nM)
In short: as §1

[10] = system: PPARg:RXRa 90nM:30nM, anti-RXR (NR concentration 90 nM, RXRa partner concentration 30 nM)
In short: as §1

[11] = system: PPARg:RXRa DBDmut IVT, anti-RXR (DBD mutation: RXRa K156A/R161A, NR concentration 270 nM, RXRa partner concentration 90 nM)
In short: as §1

[12] = system: PPARg:RXRa IVT, anti-PPARg (NR concentration 270 nM, RXRa partner concentration 90 nM)
In short: as §1

[13] = system: PPARg DBDmut:RXRa IVT, anti-PPARg (DBD mutation: PPARg1 K132A/R137A, NR concentration 270 nM, RXRa partner concentration 90 nM)
In short: as §1

[14] = system: PPARg DBDmut IVT, anti-PPARg (DBD mutation: PPARg1 K132A/R137A, NR concentration 270 nM)
In short: as §1

[15] = system: PPARg homodimer (NR concentration 180 nM)
In short: as §1

[16] = system: PXR:RXRa (NR concentration 270 nM, RXRa partner concentration 90 nM)
In short: as §1

[17] = system: PXR homodimer (NR concentration 270 nM)
In short: as §1

[18] = system: RARa:RXR (NR concentration 270 nM, RXRa partner concentration 90 nM)
In short: as §1

[19] = system: RARa homodimer (NR concentration 270 nM)
In short: as §1

[20] = system: RARb:RXRa (NR concentration 270 nM, RXRa partner concentration 90 nM)
In short: as §1

Row | Sequence | PBM binding z-score [1] | PBM binding z-score [2] | PBM binding z-score [3] | PBM binding z-score [4] | PBM binding z-score [5] | PBM binding z-score [6] | PBM binding z-score [7] | PBM binding z-score [8] | PBM binding z-score [9] | PBM binding z-score [10] | PBM binding z-score [11] | PBM binding z-score [12] | PBM binding z-score [13] | PBM binding z-score [14] | PBM binding z-score [15] | PBM binding z-score [16] | PBM binding z-score [17] | PBM binding z-score [18] | PBM binding z-score [19] | PBM binding z-score [20]
1 | TCTTGTAGATCAGCCGGTTAAGAAAGCTGGCCAA | -0.161 | 0.143 | -0.223 | 0.0561 | -0.394 | 0.168 | -0.791 | 1.24 | 2.52 | 1.74 | 1.7 | -0.0533 | -0.491 | 0.198 | -0.81 | -0.0108 | -0.447 | 0.0162 | -0.458 | -0.316
2 | CAAACCAGGTCAAGGTCAAAGTCGGTTTGTGCCA | 7.11 | 5.98 | 4.41 | 5.17 | 1.73 | 6.28 | 7.8 | 7.07 | 4.62 | 6.61 | 6.42 | 7.16 | 2.64 | 2.41 | 4.71 | 5.84 | 2.63 | 6.02 | 2.21 | 5.38
3 | CAAACTAGGTCACGAAAGGTCAAAGGCGAATGAC | 7.72 | 8.23 | 7.26 | 7.15 | 2.21 | 6.78 | 10.6 | 8.54 | 7.17 | 8.65 | 8.48 | 9.08 | 4.73 | 2.51 | 5.53 | 7.28 | 2.45 | 8.15 | 3.08 | 5.86
4 | TCATATAGGTAAACAGGTGAAAGACCGTAAGTTA | 0.974 | 0.774 | 0.26 | 0.571 | -0.084 | 2.47 | 3.45 | 3.63 | 4.12 | 4.03 | 4.76 | 4.63 | 1.09 | 1.03 | 1.16 | 0.687 | 0.35 | 1.22 | 1.07 | 0.77
5 | CCTATTAGTTGACAATAAGGGCAACCGAAGCTCG | 0.365 | 0.482 | 0.182 | 0.544 | 0.647 | 0.418 | 0.511 | 0.218 | 0.0655 | 0.0255 | 0.466 | 0.343 | 0.307 | 0.312 | 0.811 | 0.771 | 0.868 | 1.07 | 1.45 | 1.21
6 | AATACAGGGGCATCGTAGGCCAGAGTACGCACAG | 0.565 | 0.874 | 0.0851 | 1.04 | 0.436 | 1.06 | 1.13 | 0.622 | 0.174 | 0.275 | 0.577 | 1.26 | 0.192 | 0.567 | -0.0954 | 0.276 | 0.165 | 0.505 | -0.245 | 1.48
